Shown are actives, neighbours in structure and some others; about 17% of the full set was active somewhere.
TDP1 cell noCPT = qHTS for Inhibitors of human tyrosyl-DNA phosphodiesterase 1 (TDP1): qHTS in cells in absence of CPT; DT40 Tdp1-/- hTDP1 cells, no CPT, ATP luminescence, 48 h; Potency, µM (series often up to 46.2 µM), inactives show at the top dose activity change, negative = growth inhibition, actives largely listed as inhibitors; 420,000 compounds, 15% hits; AID 686978, 2013; note: % is set by controls: 0 for no effect and ±100 for the full control effect; nearly all actives have a fitted effect of over 55% in size
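Chicken DT40 Tdp1-/- cells complemented with human TDP1, screened without camptothecin (DMSO vehicle only), 400 cells/well. Compounds pin-transferred, cells incubated at 37 °C for at least 48 hr. Growth read as ATP-dependent luminescence (CellTiter-Glo, 30 min at RT).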
ClpP mod = qHTS Assay for Activators of ClpP; ATP-dependent Clp protease proteolytic subunit (Bacillus subtilis (strain 168)), P80244; purified B. subtilis ClpP, FRET peptide cleavage, 20 min; Potency, µM (series often up to 57.5 µM), without a hit: at the highest dose activity change, negative = active; 340,000 compounds, 1.9% hits; AID 651965, 2013; active = well fitted falling curve with a large enough effect; inconclusive = small, poorly fitted or top-dose-only effect; inactive = no such curve, though single readings can be large or run the other way; note: the source files actives as falling curves though it sought activators and does not explain the sign; nearly all actives have a fitted effect of over 65% in size
Target sequence (P80244 whole entry, looked up): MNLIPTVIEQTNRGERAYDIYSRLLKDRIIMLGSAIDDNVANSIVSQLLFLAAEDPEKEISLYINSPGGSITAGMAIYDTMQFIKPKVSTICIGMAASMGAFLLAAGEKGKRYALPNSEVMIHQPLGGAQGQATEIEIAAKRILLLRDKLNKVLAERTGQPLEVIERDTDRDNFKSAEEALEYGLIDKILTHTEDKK
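Buffer: 100 mM Tris/HCl pH8, 100 mM KCl, 0.05% low protease BSA, 2.5% glycerol, 0.01% Tween-20. ClpP 10 microg/mL final; 20 min RT; delta FRET normalized to ADEP and DMSO controls.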
TDP1 block = TDP1 (human) enzyme inhibition; Q9NUW8; recombinant TDP1, AlphaScreen DNA substrate cleavage; Potency, µM (doses to about 130 µM), inactives show at the top dose activity change, negative = inhibition, usual class: inhibitors; 350,000 compounds, 0.28% hits; note: % is set by controls: 0 for no effect and ±100 for the full control effect; nearly all actives have a fitted effect of over 40% in size
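Recombinant human Tdp1 (E. coli-expressed, 1 nM final) preincubated with compounds 15 min at room temperature, then 5'-biotin/3'-phosphotyrosine-FITC DNA substrate (15 nM final) added for 5 min. AlphaScreen beads (10 ug/ml final) added 10 min; cleavage lowers signal.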
DT40 TDP1 CPT = growth inhibition of DT40 Tdp1-/-;hTDP1 cells with camptothecin (screen for TDP1 inhibitors); chicken DT40 Tdp1-/-;hTDP1 cells + 20 nM CPT, ATP luminescence, 48 h; Potency, µM (highest dose often 46.2 µM), for inactives: top-dose activity change, negative = growth inhibition, usual class: inhibitors; 420,000 compounds, 12% hits; note: % is set by controls: 0 for no effect and ±100 for the full control effect; nearly all actives have a fitted effect of over 55% in size
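Chicken DT40 Tdp1-/- cells stably complemented with human TDP1 were seeded at 400 cells/well in medium containing 20 nM camptothecin, exposed to pin-transferred compounds, and grown at 37 °C for at least 48 hr. Viability was read as ATP luminescence.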
* marks the source's active call; other numbers are inactive results; ? = inconclusive; · = no result shown; [ ] = remark or other dose. Unless noted, calls come from the whole dose curve; as a rule, active = well fitted curve in the direction sought with a large enough effect; inconclusive = small, poorly fitted or top-dose-only effect, or another doubt; inactive = no such curve, though single readings can be large; an effect the other way counts as inactive or inconclusive. Potency is the fitted concentration of half-maximal effect.

SMILES | TDP1 cell noCPT | ClpP mod | TDP1 block | DT40 TDP1 CPT
Cc1ccc(Nc2c(-c3c[nH]c4ccccc34)nc3ccccn23)cc1 | 20.6µM* | 4.1% | 14.7% | 13µM*
CC(C)C1C(=O)N(Cc2cn(Cc3ccco3)nn2)CCS(=O)(=O)N1Cc1ccc(-c2ccccc2)cc1 (centres undefined) | 18.4µM* | 0.3% | · | ?
COc1ccc(Cl)cc1S(=O)(=O)N1CCC(C(=O)NCCc2ccccc2)CC1 | ? | · | · | -22.7%
COc1cc(/C=C(\C#N)c2nc(-c3cc4ccccc4oc3=O)cs2)ccc1O | 18.4µM* | -0.4% | 0.0% | 18.4µM*
Cc1cccc(C)c1NC(=O)C(c1ccc(C(F)(F)F)cc1)n1c(=O)c(-c2cc3ccccc3[nH]2)nc2ccccc21 (centres undefined) | ? | 18.1% | · | ?
COC(=O)C(CC(C)C)N(Cc1cc(OC)cc(OC)c1)S(=O)(=O)c1ccccc1Br (centres undefined) | ? | -2.8% | -3.7%[56.1 µM] | ?
C[C@@H]1Cn2cnc(C(=O)N[C@@H](C)C(=O)OC(C)(C)C)c2C(=O)N1 | -22.2% | 0.5% | · | -0.6%
COc1ccc(CN2C(=O)c3ccccc3C2C(=O)NC2CCCCCC2)c(OC)c1 (centres undefined) | ? | -2.5% | 0.0% | -8.5%
CC1Cc2cc(-c3csc(NC(=O)Cc4ccccc4)n3)ccc2N1S(C)(=O)=O (centres undefined) | 10µM* | -4.7% | 2.0% | 16.4µM*
COc1cc2sc(-c3ccccc3OC)c(-c3ccc(OCCN4CCCCC4)cc3)c2cc1OC | ? | ? | 11.1% | ?
Cc1nnc(SCC(=O)NCc2cccc(F)c2)c2nn(-c3ccccc3)c(C)c12 | 7.31µM* | -1.2% | -2.8% | 8.2µM*
O=C(C[n+]1cccc(Br)c1)c1ccc(O)c(O)c1 | -18.7% | 1.9% | · | 0.7%
Cc1scc(-c2n[nH]c(=S)n2Cc2ccccc2)c1C | -5.1% | -5.9% | 2.6% | -22.8%
COc1cc(Cl)c(C)cc1Nc1nc2ccccc2c2nnc(C)n12 | -15.1% | 0.6% | 2.8% | 0.1%
Cc1cc(=O)[nH]c(SCC(=O)Nc2ccc(F)c([N+](=O)[O-])c2)n1 | -1.2% | · | 2.7% | 1.5%
O=c1[nH]c2cc3c(cc2cc1CN(CCO)S(=O)(=O)c1ccccc1)OCCO3 | -28.2% | · | -1.9% | -12.1%
CCn1c(COc2cccc(C)c2)nnc1SCC(=O)N1CCCC1 | -11.4% | 3.6% | 7.7% | -19.1%
Cc1ccc(C2(C(F)(F)F)NC(=O)N3CCN=C3S2)cc1 (centres undefined) | ? | 1.1% | 0.0% | 20.6µM*
CC(C)(C)NC(=O)c1ccccc1NC(=O)C1CC(=O)N(C2CCCCC2)C1 (centres undefined) | -5.2% | 0.0% | 4.2%[0.0935 µM] | 2.9%
COc1cccc(C(=O)NCC(c2ccc(N(C)C)cc2)N2CCOCC2)c1OC (centres undefined) | 16.4µM* | 0.8% | 6.2% | 14.6µM*
O=c1c2c(-c3ccccc3)csc2nc2c3ccccc3c(NCCN3CCOCC3)nn12 | 5.17µM* | · | 7.1% | 8.2µM*
COc1ccc(S(=O)(=O)N2CCOCC2)cc1N=Nc1sc(N)nc1-c1ccccc1 | 2.31µM* | -5.4% | 8.1% | -29.7%
COc1ccc(/C=C2/CCc3ccccc3C2=O)cc1CN1CCOCC1 | 16.4µM* | -1.7% | 2.5% | 23.1µM*
CCOC(=O)N1CCN(S(=O)(=O)c2ccc(OCC)cc2)CC1 | -27.0% | 1.0% | 3.4% | ?
CCN(C(=O)Cn1c(SCc2ccccc2F)nc2cccnc21)c1ccccc1 | ? | ? | 2.5% | ?
SMILES | TDP1 cell noCPT | ClpP mod | TDP1 block | DT40 TDP1 CPT
COCCNS(=O)(=O)c1ccc(Cl)c(C(=O)NC2CCN(Cc3ccccc3)CC2)c1 | -27.5% | · | 10.7% | -9.2%
Cc1nn2c(N)c(C#N)cnc2c1-c1ccccc1 | ? | -16.5% | 3.3% | ?
CCCCOc1ccc(C(C)NC(=O)CN2C(=O)CSc3ccc(S(=O)(=O)N4CCOCC4)cc32)cc1 (centres undefined) | 23.1µM* | -0.7% | 7.8% | ?
O=S(=O)(c1cccc(-c2cn3cc(Cl)ccc3n2)c1)N1CCOCC1 | -29.5% | 28.2µM* | 0.0% | ?
Cc1cc(OCc2nn[nH]n2)c2c(C)c(CC(=O)O)c(=O)oc2c1 | -7.0% | ? | 0.0% | -2.0%
COc1ccc2c(CNCc3cccs3)c(C(=O)O)n(Cc3ccccc3)c2c1 | ? | -14.8% | 5.1% | -8.6%
O=c1c2sc3ccccc3c2n(Cc2ccccc2F)c(=O)n1-c1ccccc1Cl | 9.2µM* | 4.4% | -1.3% | 20.6µM*
COc1ccccc1N(C)S(=O)(=O)c1ccc(C(=O)Nc2ccc(C)cc2C)cc1 | 23.1µM* | 1.2% | -8.2%[0.505 µM] | ?
O=C(COc1ccc(Cl)cc1Cl)N1CCN(C(=O)c2ccco2)CC1 | -10.2% | · | · | -0.1%
O=C(CN1C(=O)c2ccccc2C1=O)Nc1cccc(Cl)c1 | -8.3% | · | · | -16.6%
COc1ccc(C(=O)Nc2cccc(OC(=O)c3ccco3)c2)cc1 | 1.7% | · | -10.5% | 5.5%
CS(=O)(=O)N(CC(=O)Nc1cccc(Cl)c1Cl)c1ccccc1 | ? | 0.9% | 0.0% | ?
CCN(c1ccccc1)S(=O)(=O)c1cc(NC(=O)Nc2ccccc2C#N)ccc1Cl | ? | -9.3% | -1.9% | -23.5%
Cc1ccc(C(=O)Nc2cc3cc(Cl)ccc3oc2=O)cc1 | 1.46µM* | 4.3% | 4.0%[12.3 µM] | 1.16µM*
Cc1ccc(OCCn2c(C3CC(=O)N(Cc4ccc(F)cc4)C3)nc3ccccc32)c(C)c1 (centres undefined) | 20.6µM* | -2.5% | 5.7% | 25.9µM*
COc1ccc(S(=O)(=O)N2CCN(CC(=O)Nc3ccc(Cl)c(C(F)(F)F)c3)CC2)cc1 | 8.2µM* | -0.3% | -5.3% | 9.2µM*
Cc1nnsc1C(=O)Nc1ccc(S(=O)(=O)N2CCCCC2)cc1 | ? | -1.4% | 0.2% | 20.6µM*
C[C@H](O)[C@@H]1C(=O)N2CCc3c([nH]c4ccccc34)[C@@H]2C[C@@H]1N(C)S(=O)(=O)c1ccccc1 | 23.1µM* | 4.5% | · | ?
CCOC(=O)COc1ccc(C)cc1C(=O)c1ccn2nc(-c3ccc(Cl)cc3)cc2n1 | ? | -2.3% | 7.1% | ?
O=C(NCC(c1cccnc1)N1CCN(c2ccc(F)cc2)CC1)c1ccco1 (centres undefined) | 16.4µM* | -5.2% | · | ?
COC(=O)COc1cc(OCC(=O)OC)c2c(C)c(Cl)c(=O)oc2c1 | 15.6% | 14.1µM* | -4.5% | 9.8%
COc1ccc(/C=C2\N=C(c3ccccc3)NNC2=O)cc1 | 0.8% | · | 6.2% | -15.5%
COC(=O)[C@]12CCCCC=C1N(CCc1ccc(OC)c(OC)c1)C(=O)[C@H](CC(=O)NCc1cccc(C(F)(F)F)c1)C2 | 16.4µM* | 0.6% | · | ?
CC(C(N)=O)N1C(=O)NC2(CCCc3ccccc32)C1=O (centres undefined) | -16.3% | · | -7.8% | 4.5%
Cc1ccc(C)c(N(CC(=O)NC2CCCCC2)C(=O)c2csnn2)c1 | -21.2% | · | 1.1% | 4.5%
COc1ccccc1NC(=O)CCCNC(=O)Cn1cnc2sc(C)c(C)c2c1=O | 2.1% | 28.2µM* | -0.1% | -4.4%

Bioassay records deposited in PubChem by National Center for Advancing Translational Sciences (NCATS).
